Out of some 380,000 compounds screened, about 4,000 (1.1%) were called active. Roughly 3% stayed inconclusive and do not appear here. Calls come from the whole dose curve; as a rule, active = well fitted activation curve with a large enough effect; inconclusive = small, poorly fitted or top-dose-only effect; inactive = no such curve, though single readings can be large or run the other way. For the sample, actives were picked, then their nearest neighbours and some compounds at random.
experiment: qHTS Assay to Identify Small Molecule Activators of BRCA1 Expression; conditions: MCF7-BRCA1-FFLuc reporter, luminescence, 48 h; note: nearly all actives have a fitted effect of over 80% in size
Excerpt: Functionally, BRCA1 has been implicated in a wide array of cellular activities, including DNA damage repair, cell-cycle checkpoint control, growth inhibition, apoptosis, transcriptional regulation, chromatin remodeling, protein ubiquitylation, and mammary stem cell self-renewal and differentiation. Reduction in BRCA1 levels is associated with an increase in tumor growth and resistance to anti-estrogenic agents, such as tamoxifen, while an increase in BRCA1 expression leads to cell growth arrest and apoptosis. […] The frequent loss of BRCA1 expression in invasive breast cancers in the absence of somatic mutation has been attributed to numerous mechanisms, including hypermethylation of the BRCA1 promoter, exaggerated ubiquitylation of BRCA1 protein, and improper intracellular localization. […]
5microl of MCF7-BRCA1-FFLuc cell suspension (400 cells/microl in phenol-red free MEM) are dispensed into Greiner white solid bottom 1536-well assay plates, yielding a final well density of 2000 cells/well. […] The NCGC in-house luciferase substrate reagent, Buglite, is then added (2.5microl) and plates incubated for 15 minutes, before being transferred to a ViewLux high-throughput CCD imager (PerkinElmer) wherein single end-point measurements of luminescence are acquired using a clear filter. […]
Potency is the fitted concentration of half-maximal effect.

Row | SMILES | Potency
1 | O=C(OCC(=O)c1cccs1)C1=COCCO1 | 15.8 µM (active)

Source: PubChem BioAssay AID624202 (National Center for Advancing Translational Sciences (NCATS), 2012)
